GPR151 activ = activates the human receptor GPR151 | activation, % at 11.2 µM | Q8TDV0 | 650,000 compounds, 1% hits | AID 1508602 | PathHunter beta-arrestin GPR151 cells, luminescence; in the data active means activation above about 4.9%
Target sequence (Q8TDV0 whole entry, looked up): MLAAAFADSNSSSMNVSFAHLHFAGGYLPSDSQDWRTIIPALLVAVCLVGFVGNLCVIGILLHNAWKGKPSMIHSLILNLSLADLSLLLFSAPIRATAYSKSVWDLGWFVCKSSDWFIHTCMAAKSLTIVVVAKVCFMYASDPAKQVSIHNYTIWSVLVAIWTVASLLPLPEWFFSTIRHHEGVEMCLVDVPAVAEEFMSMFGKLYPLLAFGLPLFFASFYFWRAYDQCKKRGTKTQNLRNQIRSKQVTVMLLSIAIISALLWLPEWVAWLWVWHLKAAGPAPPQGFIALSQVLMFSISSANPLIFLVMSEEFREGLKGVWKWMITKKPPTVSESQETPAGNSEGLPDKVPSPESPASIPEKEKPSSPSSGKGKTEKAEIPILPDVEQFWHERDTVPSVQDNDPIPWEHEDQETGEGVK
TEAD-YAP block = TEAD-YAP interaction inhibition | inhibition, % at 9.12 µM | 640,000 compounds, 1.4% hits | AID 1259422 | HEK-TIYL cells, TEAD-Gal4/YAP UAS-luciferase luminescence; in the data active means inhibition above about 32%
FBW7 act = activators of human E3 ligase FBW7 | AlphaScreen FBW7–phospho-cyclin E peptide binding, activator screen | normalized activity (activation), % at 26.1 µM | 650,000 compounds, 0.13% hits; in the data active means normalized activity above about 1.9%;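 further: purified mutant Fbw7 with reduced substrate affinity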
MITF primary = inhibitors of human MITF | O75030 | AlphaScreen MITF homodimerization, bead proximity signal | inhibition, % at 2.6 µM | 650,000 compounds, 0.91% hits; in the data active means inhibition above about 50%
Each line names hits and unclear results; the compound was inactive in the other large screens; ! = a repeat was not active. Only some compounds are listed: those with a hit (about 3.4% of all), similar ones and a draw of the others.

Cc1cc(N/N=C\c2ccccc2)nc(-c2ccccc2O)n1	none
Nc1nnc(SCC(=O)c2ccc(OC(F)F)cc2)s1	none
C[C@H]1[C@@H](OC(=O)CCC(=O)O)O[C@@H]2OC3(C)CC[C@H]4[C@H](C)CC[C@@H]1[C@@]24OO3	TEAD-YAP block 82.3
Cn1c(=NC(=O)C2=COCCO2)sc2cccc(F)c21	none
Oc1ccccc1/C=N/N1CCN(Cc2ccc(Cl)cc2)CC1	none
Cc1ccc(C(=O)Oc2cccnc2)cc1C	none
OC(COCc1ccc(Cl)cc1)CN1CCCC1 (stereo unspecified)	none
CCOc1cc(-c2nc3cnccn3c2NCCOC)ccc1O	FBW7 act 6.3
Nc1nccc(-c2ccc3nc(C4COc5ccc(C(=O)NCCc6cccnc6)cc5C4)[nH]c3c2)n1 (stereo unspecified)	FBW7 act 4.2
COC(=O)c1cc(OC)c(OC)cc1NC(=O)c1cc(C)ccc1C	none
Cc1nc2cc(-c3ccc(Cl)cc3)nn2c(C)c1CCC(=O)O	TEAD-YAP block 44
CN(C)c1ccc(-c2nc3ccccc3n2C)cc1	TEAD-YAP block 92.9
Nc1c(C(=O)N2CCOCC2)sc2nc(-c3ccccc3)cc(C(F)(F)F)c12	FBW7 act 2.8
CC(C)(C)c1[nH]nc2c1C(c1cc(Cl)cc(Cl)c1OC(=O)N1CCOCC1)C(C#N)=C(N)O2 (stereo unspecified)	none
CCN(CC)S(=O)(=O)c1cc([N+](=O)[O-])ccc1N/N=C(\C)c1cc2ccccc2o1	none
Cc1cc(=O)[nH]c(N/N=C/c2cc(C)c(/C=N/Nc3nc(C)cc(=O)[nH]3)cc2C)n1	none
COc1cccc(C2=NN3C(C2)c2cccc(OC)c2OC3c2ccc(F)c(F)c2)c1 (stereo unspecified)	none
COc1cc(/C=C2\SC(N3CCCC3)=NC2=O)ccc1O	none
O=C(N/N=C/c1ccc(O)cc1O)c1ccc[n+](CCO)c1	MITF primary 101.5
COc1cccc(/C=N/Nc2cc(-n3cc(C)cn3)ncn2)c1O	TEAD-YAP block 88, MITF primary 73
CCNCc1ccc(OCC(=O)Nc2ccccc2C)c(OC)c1	none
CN(C)c1ccc(/C=C2\NC(=S)NC2=O)cc1[N+](=O)[O-]	MITF primary 71.4!
Oc1c(C=NC2CCCCCC2)sc2ccccc12	TEAD-YAP block 37.7
CCN=c1scc(-c2ccccc2F)n1/N=C/c1ccc2c(c1)OCCO2	TEAD-YAP block 51.0
Cc1ccc(NC(=O)CN(C)CC(=O)Nc2ccc(F)c(F)c2F)c(Cl)c1	none
CN(C)c1ccc(-c2ccc(OC3CCNCC3)cc2)cn1	TEAD-YAP block 57
Cc1c(Cl)cccc1NC(=O)C1CCN(C(=O)Cc2ccccc2)CC1	none
O=C1NC(=S)N(c2ccccc2)C(=O)/C1=C\c1ccc([N+](=O)[O-])o1	MITF primary 80
Cc1cccc(C)c1-n1c(=S)sc2c(=O)n(-c3ccccc3)c(SCc3ccccc3F)nc21	TEAD-YAP block 46
CC(C)[C@H]1NC(=O)[C@H]2CN(C(=O)Oc3ccc(Cl)cc3)CCN2C1=O	none
CCOC(=O)c1ccccc1NC(=O)C1CCN(c2ccc(-c3cccs3)nn2)CC1	none
Cc1ccc(C(=O)Nc2sc3c(c2C#N)CCC3)cc1S(=O)(=O)N1CCCCC1	none
Cc1cc(C)c(CSc2nnnn2-c2ccc(C(N)=O)cc2)c(C)c1	TEAD-YAP block 61.1
Cc1ccc(C(=O)Cn2c(C(=O)OCCO)cc3ccccc32)cc1	TEAD-YAP block 34.0
CC1(C)CC(N2CCCCC2)=CC(=[N+]2CCCCC2)C1	TEAD-YAP block 75
N#Cc1cc2c(nc1SCC(=O)Nc1ccccc1)CCCC2	none
O=C(COC(=O)c1cc[n+]([O-])cc1)Nc1ccc(OC(F)F)cc1	none
CCOCCCNC(=O)c1ccc2c(c1)N=C(C)c1cc(C)ccc1S2	TEAD-YAP block 68.3
Cc1ccc(N2C(=O)NC(=O)/C(=C\c3cc(C)n(C)c3C)C2=O)cc1	none
N#Cc1cc2c(nc1SCC(=O)Nc1nc3ccccc3s1)CCC2	TEAD-YAP block 90
Oc1c(CN2CCOCC2)cc(Br)c2cccnc12	TEAD-YAP block 49
COc1ccc(NC(=O)C(=O)NCC2CCCN2S(=O)(=O)c2cccs2)cc1 (stereo unspecified)	TEAD-YAP block 45.1
O=C(Nc1sc2c(c1C(=O)O)CCCC2)c1ccc(F)cc1	TEAD-YAP block 36.1
COc1ccc(-c2coc3cc(OC)ccc3c2=O)cc1	none
CC1CCN(C(=O)CN2Cc3ccccc3OC(c3ccccc3F)C2)CC1 (stereo unspecified)	none
COc1cc(C)c(/C=C2/C(=O)NC(=O)N(Cc3ccco3)C2=O)cc1C	MITF primary 52
COc1ccc(C(CC(=O)O)NC(=O)COc2ccccc2)cc1OC (stereo unspecified)	none
O=C(/C=C/Nc1ccccc1F)c1ccc(Br)cc1	none
CC(=O)c1ccc(Nc2nccc(-c3cccc(NS(C)(=O)=O)c3)n2)cc1	TEAD-YAP block 82
